# PubChem BioAssay (EPA / NIEHS)
# Calls of active or inactive are those of the source. Rule for the calls: active = hit-call score of the fitted dose curve at least 0.9, where 1 is the maximum; inactive = score below 0.9.
# Read-out: Macrophage colony-stimulating factor (MCSF), CSF1 (gene 1435)
# Test: BSK_CASM3C_MCSF: BioMAP Diversity Plus: CASM3C Assay for Macrophage colony-stimulating factor (MCSF) Biomarker Activity (AID 2283044);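 note: M-CSF protein amount quantified by ELISA after 24 h exposure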
# Details: primary human coronary artery smooth muscle cells; actives raise or lower the signal
Structure (SMILES),AC50,outcome
O=C1C(Cl)=C(Cl)C(=O)C(Cl)=C1Cl,20 µM (active),
N#CCCCCC#N,,inactive
CC(C)(c1cc(Cl)c(O)c(Cl)c1)c1cc(Cl)c(O)c(Cl)c1,20 µM (active),
COCC(=O)N(c1c(C)cccc1C)N1CCOC1=O,,inactive
CC(C)CCCCCCCOP(=O)(Oc1ccccc1)Oc1ccccc1,0.173 µM (active),
C=CCN(CC=C)C(=O)C(Cl)Cl,,inactive
c1ccc(Nc2ccc3ccccc3c2)cc1,20 µM (active),
Cc1ccc(OP(=O)(Oc2ccc(C)cc2)Oc2ccc(C)cc2)cc1 (tested in a mixture with another compound),,inactive
O=S(=O)(c1ccccc1)c1ccccc1,,inactive
CC(=O)/C=C/c1ccccc1,,inactive

# Read-out: Low-density lipoprotein receptor (LDLR), LDLR (gene 3949)
# Test: BSK_CASM3C_LDLR: BioMAP Diversity Plus: CASM3C Assay for Low-density lipoprotein receptor (LDLR) Biomarker Activity (AID 2283045);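 note: LDLR protein level on the cell surface quantified by ELISA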
# Details: primary human coronary artery smooth muscle cells; actives raise or lower the signal
Structure (SMILES),outcome,AC50
O=C1C(Cl)=C(Cl)C(=O)C(Cl)=C1Cl,inactive,
N#CCCCCC#N,inactive,
COCC(=O)N(c1c(C)cccc1C)N1CCOC1=O,inactive,
CC(C)CCCCCCCOP(=O)(Oc1ccccc1)Oc1ccccc1,,6.45 µM (active)
C=CCN(CC=C)C(=O)C(Cl)Cl,inactive,
c1ccc(Nc2ccc3ccccc3c2)cc1,inactive,
Cc1ccc(OP(=O)(Oc2ccc(C)cc2)Oc2ccc(C)cc2)cc1 (tested in a mixture with another compound),inactive,
O=S(=O)(c1ccccc1)c1ccccc1,inactive,
CC(=O)/C=C/c1ccccc1,inactive,

# Read-out: Monocyte Chemoattractant Protein-1 (MCP1), CCL2 (gene 6347)
# Test: BSK_CASM3C_MCP1: BioMAP Diversity Plus: CASM3C Assay for Monocyte Chemoattractant Protein-1 (MCP1) Biomarker Activity (AID 2283046);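 note: MCP-1 level quantified by ELISA 24 h after dosing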
# Details: primary human coronary artery smooth muscle cells; actives raise or lower the signal
Structure (SMILES),AC50,outcome
O=C1C(Cl)=C(Cl)C(=O)C(Cl)=C1Cl,20 µM (active),
N#CCCCCC#N,,inactive
CC(C)(c1cc(Cl)c(O)c(Cl)c1)c1cc(Cl)c(O)c(Cl)c1,32.6 µM (active),
COCC(=O)N(c1c(C)cccc1C)N1CCOC1=O,,inactive
CC(C)CCCCCCCOP(=O)(Oc1ccccc1)Oc1ccccc1,,inactive
C=CCN(CC=C)C(=O)C(Cl)Cl,,inactive
c1ccc(Nc2ccc3ccccc3c2)cc1,,inactive
Cc1ccc(OP(=O)(Oc2ccc(C)cc2)Oc2ccc(C)cc2)cc1 (tested in a mixture with another compound),,inactive
O=S(=O)(c1ccccc1)c1ccccc1,,inactive
CC(=O)/C=C/c1ccccc1,0.104 µM (active),

# Read-out: not listed separately
# Test: BSK_CASM3C_Proliferation: Cell Proliferation Assessment in the BioMAP Diversity Plus: CASM3C Assay (AID 2283047);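 note: sulforhodamine B total protein stain as relative cell number at 560 nm; sub-confluent cells exposed 48 h before staining; fitted both ways against DMSO so gain or loss of cell number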
# Details: primary human coronary artery smooth muscle cells
Structure (SMILES),AC50,outcome
O=C1C(Cl)=C(Cl)C(=O)C(Cl)=C1Cl,5.78 µM (active),
N#CCCCCC#N,,inactive
CC(C)(c1cc(Cl)c(O)c(Cl)c1)c1cc(Cl)c(O)c(Cl)c1,32.6 µM (active),
COCC(=O)N(c1c(C)cccc1C)N1CCOC1=O,,inactive
CC(C)CCCCCCCOP(=O)(Oc1ccccc1)Oc1ccccc1,,inactive
C=CCN(CC=C)C(=O)C(Cl)Cl,,inactive
c1ccc(Nc2ccc3ccccc3c2)cc1,31.7 µM (active),
Cc1ccc(OP(=O)(Oc2ccc(C)cc2)Oc2ccc(C)cc2)cc1 (tested in a mixture with another compound),,inactive
O=S(=O)(c1ccccc1)c1ccccc1,,inactive
CC(=O)/C=C/c1ccccc1,,inactive

# Read-out: Monokine induced gamma interferon (MIG), CXCL9 (gene 4283)
# Test: BSK_CASM3C_MIG: BioMAP Diversity Plus: CASM3C Assay for Monokine induced gamma interferon (MIG) Biomarker Activity (AID 2283048);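 note: MIG protein level measured by ELISA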
# Details: primary human coronary artery smooth muscle cells; actives raise or lower the signal
Structure (SMILES),AC50,outcome
O=C1C(Cl)=C(Cl)C(=O)C(Cl)=C1Cl,29.1 µM (active),
N#CCCCCC#N,,inactive
CC(C)(c1cc(Cl)c(O)c(Cl)c1)c1cc(Cl)c(O)c(Cl)c1,32.9 µM (active),
COCC(=O)N(c1c(C)cccc1C)N1CCOC1=O,,inactive
CC(C)CCCCCCCOP(=O)(Oc1ccccc1)Oc1ccccc1,,inactive
C=CCN(CC=C)C(=O)C(Cl)Cl,,inactive
c1ccc(Nc2ccc3ccccc3c2)cc1,,inactive
Cc1ccc(OP(=O)(Oc2ccc(C)cc2)Oc2ccc(C)cc2)cc1 (tested in a mixture with another compound),,inactive
O=S(=O)(c1ccccc1)c1ccccc1,,inactive
CC(=O)/C=C/c1ccccc1,,inactive

# Read-out: serum amyloid A (SAA), SAA1 (gene 6288)
# Test: BSK_CASM3C_SAA: BioMAP Diversity Plus: CASM3C Assay for serum amyloid A (SAA) Biomarker Activity (AID 2283049);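 note: SAA protein level quantified by ELISA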
# Details: primary human coronary artery smooth muscle cells; actives raise or lower the signal
Structure (SMILES),AC50,outcome
O=C1C(Cl)=C(Cl)C(=O)C(Cl)=C1Cl,20 µM (active),
N#CCCCCC#N,,inactive
CC(C)(c1cc(Cl)c(O)c(Cl)c1)c1cc(Cl)c(O)c(Cl)c1,32.1 µM (active),
COCC(=O)N(c1c(C)cccc1C)N1CCOC1=O,,inactive
CC(C)CCCCCCCOP(=O)(Oc1ccccc1)Oc1ccccc1,,inactive
C=CCN(CC=C)C(=O)C(Cl)Cl,,inactive
c1ccc(Nc2ccc3ccccc3c2)cc1,,inactive
Cc1ccc(OP(=O)(Oc2ccc(C)cc2)Oc2ccc(C)cc2)cc1 (tested in a mixture with another compound),,inactive
O=S(=O)(c1ccccc1)c1ccccc1,,inactive
CC(=O)/C=C/c1ccccc1,,inactive

# Read-out: not listed separately
# Test: BSK_CASM3C_SRB: Viability Assessment in the BioMAP Diversity Plus: CASM3C Assay (AID 2283050);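 note: total protein by SRB staining as cytotoxicity measure in parallel cultures; cells exposed to compound for 24 h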
# Details: primary human coronary artery smooth muscle cells
Structure (SMILES),AC50,outcome
O=C1C(Cl)=C(Cl)C(=O)C(Cl)=C1Cl,20 µM (active),
N#CCCCCC#N,,inactive
CC(C)(c1cc(Cl)c(O)c(Cl)c1)c1cc(Cl)c(O)c(Cl)c1,31.6 µM (active),
COCC(=O)N(c1c(C)cccc1C)N1CCOC1=O,,inactive
CC(C)CCCCCCCOP(=O)(Oc1ccccc1)Oc1ccccc1,20 µM (active),
C=CCN(CC=C)C(=O)C(Cl)Cl,,inactive
c1ccc(Nc2ccc3ccccc3c2)cc1,,inactive
Cc1ccc(OP(=O)(Oc2ccc(C)cc2)Oc2ccc(C)cc2)cc1 (tested in a mixture with another compound),,inactive
O=S(=O)(c1ccccc1)c1ccccc1,,inactive
CC(=O)/C=C/c1ccccc1,,inactive
